KDM5B inhibitor – blocks human KDM5B histone demethylase activity | Q9UGL1 | KDM5B demethylase, FDH-coupled NADH fluorescence (FDH is formaldehyde dehydrogenase) | Potency, µM (highest dose often 57.7 µM), usual class: inhibitors | 220,000 tested, 2.6% active | AID 1347165; active = well fitted inhibition curve with a large enough effect; note: 0% is about no effect; nearly all actives have a fitted effect of over 70% in size
Target sequence (Q9UGL1 whole entry, looked up): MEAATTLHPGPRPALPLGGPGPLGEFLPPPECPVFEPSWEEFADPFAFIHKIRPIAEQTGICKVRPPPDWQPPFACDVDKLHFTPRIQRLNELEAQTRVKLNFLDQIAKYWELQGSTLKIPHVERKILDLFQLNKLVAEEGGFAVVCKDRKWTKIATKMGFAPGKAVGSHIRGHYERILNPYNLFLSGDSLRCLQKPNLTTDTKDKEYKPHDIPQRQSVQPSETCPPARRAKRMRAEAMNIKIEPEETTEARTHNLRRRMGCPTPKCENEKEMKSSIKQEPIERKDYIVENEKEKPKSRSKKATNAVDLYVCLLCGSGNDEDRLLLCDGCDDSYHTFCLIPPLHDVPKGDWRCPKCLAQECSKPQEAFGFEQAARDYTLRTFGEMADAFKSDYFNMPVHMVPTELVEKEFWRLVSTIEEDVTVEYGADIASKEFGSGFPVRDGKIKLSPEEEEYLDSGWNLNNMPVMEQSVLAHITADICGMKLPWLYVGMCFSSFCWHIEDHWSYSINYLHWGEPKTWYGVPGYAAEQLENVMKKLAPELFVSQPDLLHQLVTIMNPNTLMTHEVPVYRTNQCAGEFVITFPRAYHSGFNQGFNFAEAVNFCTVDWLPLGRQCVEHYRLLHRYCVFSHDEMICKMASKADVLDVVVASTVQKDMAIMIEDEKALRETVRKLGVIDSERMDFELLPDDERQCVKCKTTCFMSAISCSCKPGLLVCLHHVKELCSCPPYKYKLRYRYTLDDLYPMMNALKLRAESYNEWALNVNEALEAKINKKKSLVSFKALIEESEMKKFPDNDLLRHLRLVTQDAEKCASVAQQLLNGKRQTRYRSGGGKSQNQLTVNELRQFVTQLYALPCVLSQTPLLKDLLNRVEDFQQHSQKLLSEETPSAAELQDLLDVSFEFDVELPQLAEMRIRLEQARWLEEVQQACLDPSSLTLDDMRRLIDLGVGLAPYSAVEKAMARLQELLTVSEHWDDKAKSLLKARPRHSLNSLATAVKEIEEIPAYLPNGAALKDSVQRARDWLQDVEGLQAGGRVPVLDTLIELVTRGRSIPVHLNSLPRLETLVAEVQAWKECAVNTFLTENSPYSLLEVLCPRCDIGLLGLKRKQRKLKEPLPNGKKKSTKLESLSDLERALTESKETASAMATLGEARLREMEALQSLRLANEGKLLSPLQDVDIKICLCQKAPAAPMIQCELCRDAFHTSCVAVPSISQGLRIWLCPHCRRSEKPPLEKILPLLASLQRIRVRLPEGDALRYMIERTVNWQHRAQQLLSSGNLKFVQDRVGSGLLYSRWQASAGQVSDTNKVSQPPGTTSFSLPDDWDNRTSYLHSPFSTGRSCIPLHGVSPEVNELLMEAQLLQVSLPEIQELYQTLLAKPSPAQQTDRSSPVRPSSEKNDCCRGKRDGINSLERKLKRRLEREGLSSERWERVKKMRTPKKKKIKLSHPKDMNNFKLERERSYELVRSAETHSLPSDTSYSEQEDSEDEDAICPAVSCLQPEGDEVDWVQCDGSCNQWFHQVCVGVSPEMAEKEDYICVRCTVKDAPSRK
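KDM5BΔAP (200 nM final) in 50 mM HEPES pH 7.5, 0.01% Tween-20 was preincubated 10 min at RT with compound over a concentration range. Substrate mix (H3K4me3 12.5 µM, α-KG 25 µM, Fe²⁺, ascorbate, NAD⁺, FDH) was added, and NADH fluorescence change over 30 min gave dose-response curves.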
Starred values were filed as active, the others as inactive; i = inactive. The entries come from a sample that favours hits as a whole. Potency is the fitted concentration of half-maximal effect.

SMILES | KDM5B inhibitor
CCn1nc(C(=O)NCc2cc3ccccc3[nH]2)c2ccccc2c1=O | i
CCc1ccc(-c2[nH]nc3nc(-c4ccc(OC)cc4)cc(C(=O)NCCCOC)c23)cc1 | i
O=C(COc1ccccc1)N(Cc1ccc(-c2ccc(Cl)cc2)o1)C1CCS(=O)(=O)C1 (stereo not given) | i
O=C(O)/C=C/c1ccc(Br)o1 | i
Cc1ccccc1OC(=O)c1ccc(-c2ccccc2)cc1 | i
CCOC(=O)c1ccc(NC(=O)N2CCc3c(nc4cc[nH]n4c3=O)C2)cc1 | 22.4µM*
COC(=O)c1c(C)[nH]c(C(=O)C(C)OC(=O)c2ccc(O)cc2)c1C (stereo not given) | i
CCCCOc1ccc(OCCN)cc1 | i
Fc1ccc(/C=N/Nc2ccccc2)cc1F | i
COc1ccccc1C(C)NC(=O)Cn1c(=O)c2c(ncn2C)n(C)c1=O (stereo not given) | i
O=C(Cn1ccn2nc3c(c2c1=O)CCCC3)NCc1ccc(F)cc1 | i
Cc1ccc(CNC(=O)CSc2n[nH]c(N)n2)cc1F | i
COc1cccc(NC(=O)CSc2nc3ccsc3c(=O)[nH]2)c1 | i
Cc1ccc(C(=O)N2CCN(c3cc(-c4cccs4)[nH]n3)CC2)cc1C | i
O=C(CCc1ncc(-c2ccc(Cl)cc2)o1)NC12CC3CC(CC(C3)C1)C2 | i
O=C(NCc1ccc2c(c1)OCO2)c1cc(=O)c2ccccc2o1 | i
O=C(NCCCN1CCCC1)c1ccc(-c2ccccc2)cc1 | i
Cc1ccc2c(C(=O)NCc3cccc(Cl)c3)cc(NC(=O)C(C)C)cc2n1 | 25.1µM*
CCc1nn(-c2ccc(OC)cc2)c(Oc2ccccc2F)c1CCC(=O)NCCOC | 25.1µM*
Cc1cc2cc(-c3c(C)noc3C)nc(N3CCN(c4ccccn4)CC3)c2o1 | 31.6µM*
COc1ccc(C)cc1NC(=O)Cn1nc(C(=O)O)c2ccccc2c1=O | i
Cc1ccc(C(=O)N2CCC[C@H]2c2nc(-c3ccccc3)no2)cc1 | i
O=C(CC12CC3CC(CC(Br)(C3)C1)C2)OC(C(=O)c1c[nH]c2ccccc12)c1ccccc1 (stereo not given) | i
Cc1cc(C)c(CNC(=O)c2nc(-c3ccnn3C)cc3c2ccn3C(C)C)c(=O)[nH]1 | 31.6µM*
Cc1cc2oc(=O)cc(CN(C)C(C)C3CC3)c2cc1C(C)C (stereo not given) | i
SMILES | KDM5B inhibitor
CN1CCN(CCCNc2nc(CO)nc3ccccc23)CC1 | i
Cn1ccnc1-c1cn(CC2(c3ccccc3F)CCCC2)nn1 | i
O=C(CSCc1ccccc1)NNC(=S)NC1CC1 | i
C#CCNC(=O)c1nc(-c2ccccc2OC)c2cnccn12 | 89.1µM*
COc1cccc(CCC(=O)N2CCC3(CC2)N=C(c2ccccc2)NO3)c1 | i
COc1ccc(F)cc1-c1ccc(C(=O)O)cc1 | 100µM*
CN(C)[C@H]1CCCCN(C(=O)CCc2ccc(-c3ccc(Cl)cc3)[nH]2)C1 | 31.6µM*
COc1ccc(-c2c(C)nn3c2NC(=O)CCC3=O)cc1S(=O)(=O)Nc1ccccc1F | i
COc1cc(Nc2c(C#N)cnc3ccccc23)cc(OC)c1OC | i
COc1ccccc1CN1CC[C@H](c2nnc(Cc3c[nH]c4ccccc34)o2)C1 | i
CC(C)c1ccc(NC(=O)/C=C/c2cc3cc(Cl)ccc3o2)cc1 | i
COc1ccc(C(CNC(=O)c2oc3cc(C)c(Cl)cc3c2C)N2CCCCC2)cc1 (stereo not given) | i
Fc1ccc(CNC[C@H]2Cn3c(-c4ccc(Cl)cc4)cnc3CO2)cc1 | i
O=C(NCC1CCN(c2cc(-c3ccccc3)[nH]n2)CC1)c1ccc2nc[nH]c2c1 | i
COc1ccc(-c2c(C)nn3c(-c4ccccc4)cc(-c4ccccc4)nc23)cc1OC | i
O=c1cc(CN2CCN(S(=O)(=O)c3ccccc3)CC2)c2cc(Cl)c(O)cc2o1 | i
O=C(NCc1ccncc1)NCC1(c2ccccc2)CC1 | i
CN(Cc1ccsc1)C(=O)c1cccc(C(=O)N(C)Cc2ccsc2)n1 | i
COC(=O)c1ccc(/C=C/C(=O)c2cccs2)cc1 | i
O=C(NCCc1ccc(Cl)cc1)c1nc(-c2ccc(F)cc2)c2cnccn12 | 31.6µM*
CN1CCCC2(C1)CN(C)c1ccc(C(=O)NCC3CCCCC3)cc12 (stereo not given) | 35.5µM*
O=C(c1cc(F)ccc1F)N1CCC(n2cc(-c3nc(C4CC4)no3)nn2)C1 (stereo not given) | i
Cc1cccc(CN2CCCC3(Cc4ccccc4CNC3=O)C2)n1 (stereo not given) | i
CCCC(=O)Nc1cnc(-c2ccc(C)cc2)nc1 | i
CC(NC(=O)c1ccc2c(c1)sc1nc(-c3ccc(F)cc3)cn12)c1ccccc1 (stereo not given) | i
Cc1nn(CC(=O)NC(C)(C)C)c(C)c1S(=O)(=O)N1CCCC(C(=O)N2CCCC2)C1 (stereo not given) | i
CCc1ccc(CNC(=O)c2cc3c(N4CCCC4)nc(C)cn3n2)cc1 | 25.1µM*
O=c1[nH]c(N2CCOCC2)nc2c1CCN(Cc1ccc(Cl)cc1F)CC2 | i
